Among the data in PubChem BioAssay (Tox21) are outcome and Potency values, retold here.

Values joined by “and” are separate entries in the source; they are usually repeats but may differ in a detail not shown here. Equal entries are not always repeated. Values without a mark were called inactive. Results filed as inconclusive are left out. Active and inactive are the calls of the source. Unless noted, the call rests on the fitted dose curve; in most records, active means well fitted curve in the direction sought with a large enough effect in the repeat runs; inconclusive means weak or mixed curves; inactive means no such curve, though single readings can be large; an effect the other way counts as inactive or inconclusive.

A short description of assay [1]: qHTS assay to test for compound auto fluorescence at 535 nm (green) in HEK293 cells (AID 720680).
Assay [2] is described as follows: qHTS assay to test for compound auto fluorescence at 460 nm (blue) in HEK293 cell free culture (AID 720681). An outline of the steps: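 Compounds were added to cell-free DMEM with 10% FBS and fluorescence read directly. The blue channel used 405 nm excitation and 460 nm emission, with triamterene as the reference fluorophore.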
Assay [3] is described as follows: qHTS assay to test for compound auto fluorescence at 535 nm (green) in HEK293 cell free culture (AID 720682). An outline of the steps:
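Each library compound, or DMSO control, is added by pintool to medium alone, comprising DMEM and 10% FBS. Emission at 535 nm following 485 nm excitation is quantified against fluorescein.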
In general terms: Quantitative high-throughput screening tests each substance at several concentrations.

Assay [4] is described as follows: qHTS assay to test for compound auto fluorescence at 590 nm (red) in HepG2 cell free culture (AID 720684). An outline of the steps: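 Rose Bengal sodium served as the reference for red signal. Test compounds were dispensed into serum-containing MEM (10% FBS) without cells, and plates were read at 540/590 nm.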
A short description of assay [5]: qHTS assay to test for compound auto fluorescence at 460 nm (blue) in HepG2 cell free culture (AID 720685). In short, it runs like this: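 Cell-free plates of MEM plus 10% FBS received 23 nL compound or DMSO vehicle; blue-channel (405/460 nm) intensity scored against triamterene as reference fluorophore.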
The nature of assay [6]: qHTS assay to test for compound auto fluorescence at 535 nm (green) in HepG2 cell free culture (AID 720686).
Assay [7] is described as follows: qHTS assay to test for compound auto fluorescence at 460 nm (blue) in HepG2 cells (AID 720687). In short, it runs like this: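 HepG2 cells in MEM with 10% FBS, attached overnight at 37 C, were exposed to compound or DMSO for 1 hr at 37 C, 5% CO2. Blue fluorescence was read at 405/460 nm, with triamterene as reference fluorophore.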
For assay [8], the target named is Glucocorticoid receptor (Homo sapiens) (UniProt P04150). The assay can be described thus: qHTS assay to identify small molecule agonists of the glucocorticoid receptor (GR) signaling pathway (AID 720691; active means well fitted activation curve with a large enough effect in the signal ratio in the repeat runs, not every such curve was filed as active; the % refers to the signal ratio). An outline of the steps: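 HeLa GR-bla reporter line; cells pre-incubated 4 h, compound in DMSO 18 h at 37 C; LiveBLAzer B/G FRET substrate 2 h RT; fluorescence intensity read-out.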
Glucocorticoid receptor (Homo sapiens), sequence (P04150 whole entry, looked up): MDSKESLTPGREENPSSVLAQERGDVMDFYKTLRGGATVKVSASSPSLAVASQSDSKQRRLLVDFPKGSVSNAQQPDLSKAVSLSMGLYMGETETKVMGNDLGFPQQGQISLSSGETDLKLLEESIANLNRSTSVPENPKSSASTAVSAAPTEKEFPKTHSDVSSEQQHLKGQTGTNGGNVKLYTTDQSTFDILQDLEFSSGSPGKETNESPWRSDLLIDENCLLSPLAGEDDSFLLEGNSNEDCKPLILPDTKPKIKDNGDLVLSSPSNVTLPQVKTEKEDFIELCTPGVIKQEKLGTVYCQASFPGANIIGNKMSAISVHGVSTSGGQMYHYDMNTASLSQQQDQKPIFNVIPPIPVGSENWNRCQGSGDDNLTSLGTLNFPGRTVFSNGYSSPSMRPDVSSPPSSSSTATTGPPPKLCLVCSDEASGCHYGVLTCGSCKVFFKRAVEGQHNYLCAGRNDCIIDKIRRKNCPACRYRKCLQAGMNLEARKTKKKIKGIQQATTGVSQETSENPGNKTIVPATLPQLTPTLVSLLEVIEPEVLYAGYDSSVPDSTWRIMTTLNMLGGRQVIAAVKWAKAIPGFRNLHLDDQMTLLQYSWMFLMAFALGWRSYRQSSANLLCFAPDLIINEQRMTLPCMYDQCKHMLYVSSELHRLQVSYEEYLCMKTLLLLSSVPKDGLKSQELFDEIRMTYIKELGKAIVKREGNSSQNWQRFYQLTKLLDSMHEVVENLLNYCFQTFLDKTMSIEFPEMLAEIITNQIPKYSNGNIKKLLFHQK

The nature of assay [9]: qHTS assay to identify small molecule antagonists of the glucocorticoid receptor (GR) signaling pathway - cell viability counter screen (AID 720693). Further: nearly all actives have a fitted effect of over 55% in size.
Assay [10] is described as follows: qHTS assay for identifying genotoxic compounds that show differential cytotoxicity against isogenic chicken DT40 cell lines with known DNA damage response pathways - wild type cell line (AID 743012). Further: nearly all actives have a fitted effect of over 60% in size. Further: potency means the concentration at half of the fitted maximal effect. In short, it runs like this:
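CellTiter-Glo luminescence readout of viability in wild type DT40 cells after 40 h compound exposure at 37 C/5% CO2; 300 cells/well; reagent incubated 30 min at room temperature before reading.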

The nature of assay [11]: qHTS assay for identifying genotoxic compounds that show differential cytotoxicity against isogenic chicken DT40 cell lines with known DNA damage response pathways - Rev3 mutant cell line (AID 743014). Further: nearly all actives have a fitted effect of over 55% in size. Further: potency means the concentration at half of the fitted maximal effect.
A short description of assay [12]: qHTS assay for identifying genotoxic compounds that show differential cytotoxicity against isogenic chicken DT40 cell lines with known DNA damage response pathways - Rad54/Ku70 mutant cell line (AID 743015). Further: nearly all actives have a fitted effect of over 60% in size. Further: potency means the concentration at half of the fitted maximal effect.
Assay [13] is described as follows: qHTS assay to identify small molecule antagonists of the androgen receptor (AR) signaling pathway - cell viability counter screen (AID 743033; further: nearly all actives have a fitted effect of over 45% in size).
Assay [14] in a line: qHTS assay to identify small molecule antagonists of the androgen receptor (AR) signaling pathway using the MDA cell line - cell viability counter screen (AID 743041; further: nearly all actives have a fitted effect of over 45% in size). An outline of the steps:
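Cytotoxicity counter screen: MDA-kb2 AR-luc cells, compound + R1881, 16 h, 37C, 0% CO2; CellTiter-Fluor added at 15.5 h, fluorescence read after 30 min.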

Assay [15] has as its target Androgen receptor (Homo sapiens) (UniProt P10275). Put plainly: qHTS assay to identify small molecule antagonists of the androgen receptor (AR) signaling pathway (AID 743035; active means well fitted inhibition curve with a large enough effect in the signal ratio in the repeat runs, not every such curve was filed as active; the % refers to the signal ratio). An outline of the steps:
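AR-bla HEK293 reporter cells; 4 h settle at 37C/5% CO2; compound + R1881 agonist, 16 h at 37C; LiveBLAzer B/G FRET substrate 2 h RT; fluorescence intensity read. qHTS format.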

For assay [16] the target is unchanged. Put plainly: qHTS assay to identify small molecule agonists of the androgen receptor (AR) signaling pathway (AID 743036; active means well fitted activation curve with a large enough effect in the signal ratio in the repeat runs, with a control signal flat, not every such curve was filed as active; the % refers to the signal ratio). In short, it runs like this:
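Following a 4 h settling period, AR-UAS-bla HEK293 cells were dosed with compounds for 16 h at 37C. A 2 h room-temperature incubation with LiveBLAzer B/G FRET substrate preceded the fluorescence measurement.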

Assay [17] has the same target. Put plainly: qHTS assay to identify small molecule agonists of the androgen receptor (AR) signaling pathway using the MDA cell line (AID 743040; further: nearly all actives have a fitted effect of over 20% in size). In short, it runs like this: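 Luciferase read-out, ONE-Glo, 30 min RT. Cells: MDA-kb2 AR-luc, MMTV promoter with AR and GR response elements. Compound exposure 16 h, 37C, 0% CO2, after 5 h pre-incubation. qHTS agonist mode.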

Assay [18] shares this target. The assay can be described thus: qHTS assay to identify small molecule antagonists of the androgen receptor (AR) signaling pathway using the MDA cell line (AID 743042; further: nearly all actives have a fitted effect of over 55% in size). An outline of the steps:
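MDA-kb2 breast carcinoma cells carrying MMTV-luciferase (AR/GR responsive) were co-treated with compounds and the agonist R1881 for 16 h at 37C. Inhibition read as ONE-Glo luminescence; CellTiter-Fluor fluorescence measured in parallel for cytotoxicity.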

Assay [19] concerns the target Glucocorticoid receptor (Homo sapiens) (UniProt P04150). Put plainly: qHTS assay to identify small molecule antagonists of the glucocorticoid receptor (GR) signaling pathway (AID 720692; active means well fitted inhibition curve with a large enough effect in the signal ratio in the repeat runs, not every such curve was filed as active; the % refers to the signal ratio; further: potency means the concentration at half of the fitted maximal effect). An outline of the steps:
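Read-out: beta-lactamase FRET substrate fluorescence, 2 h at room temperature, in HeLa cells stably carrying a GRE-driven bla reporter. Compounds were co-incubated with 5 nM dexamethasone agonist (final) for 18 h at 37 C.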

Assay [20] can be described thus: qHTS assay to test for compound auto fluorescence at 590 nm (red) in HEK293 cell free culture (AID 720683). An outline of the steps: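 Cell-free wells of DMEM with 10% FBS received compound, and intrinsic fluorescence was read at excitation/emission 540/590 nm. Values expressed as equivalence to Rose Bengal sodium.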

Androgen receptor (Homo sapiens), sequence (P10275 whole entry, looked up): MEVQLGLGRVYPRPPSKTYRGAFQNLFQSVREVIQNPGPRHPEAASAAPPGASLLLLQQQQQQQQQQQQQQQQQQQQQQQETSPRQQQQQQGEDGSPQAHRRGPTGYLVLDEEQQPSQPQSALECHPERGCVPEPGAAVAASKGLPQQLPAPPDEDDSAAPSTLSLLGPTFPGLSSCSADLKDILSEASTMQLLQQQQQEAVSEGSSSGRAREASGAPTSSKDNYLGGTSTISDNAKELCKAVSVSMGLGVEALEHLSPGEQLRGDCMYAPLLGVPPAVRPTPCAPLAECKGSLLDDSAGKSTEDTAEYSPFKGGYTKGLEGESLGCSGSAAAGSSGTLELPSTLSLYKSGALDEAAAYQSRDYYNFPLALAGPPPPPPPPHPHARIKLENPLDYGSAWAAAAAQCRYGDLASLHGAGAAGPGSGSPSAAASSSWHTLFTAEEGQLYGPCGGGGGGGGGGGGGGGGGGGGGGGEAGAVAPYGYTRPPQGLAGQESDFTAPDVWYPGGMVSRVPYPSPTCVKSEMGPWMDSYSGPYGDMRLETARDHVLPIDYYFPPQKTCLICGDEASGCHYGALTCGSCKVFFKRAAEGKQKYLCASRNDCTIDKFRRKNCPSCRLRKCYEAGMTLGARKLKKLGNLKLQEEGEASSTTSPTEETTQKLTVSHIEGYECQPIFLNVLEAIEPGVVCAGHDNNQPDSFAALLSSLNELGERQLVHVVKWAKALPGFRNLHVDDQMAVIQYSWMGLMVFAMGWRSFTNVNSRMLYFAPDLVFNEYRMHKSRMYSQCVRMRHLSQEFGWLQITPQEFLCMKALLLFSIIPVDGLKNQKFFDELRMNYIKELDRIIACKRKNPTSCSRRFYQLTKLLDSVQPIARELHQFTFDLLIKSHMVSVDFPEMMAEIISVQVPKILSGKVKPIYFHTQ

As for `Cc1cc(O)cc2c1O[C@](C)(CCC[C@H](C)CCC[C@H](C)CCCC(C)C)CC2`, the result in [1], in assay [2], in assay [3], in [4], in assay [5] and in [6] was inactive. Further, the outcome in assay [7] and in assay [9] was inactive. Also, the Potency result in assay [8], in [10], in [11], in [12], in assay [13] and in [14] was “inactive” each time.

On to `FC1(F)C(F)(F)C(F)(F)C2(F)C(F)(F)C(F)(F)C(F)(F)C(F)(F)C2(F)C1(F)F` (configuration not stated), for which the outcome in [1], in assay [2], in [3], in assay [4], in assay [5] and in [6] was inactive. Also, the call in [7], in [9], in assay [15] and in assay [16] was inactive. Also, the Potency result in [8], in assay [13], in [17], in [14] and in assay [18] was “inactive” each time. The Potency in [12] was 21.1 µM (active).

`O=c1cc(CO)occ1O`: the result in [1], in assay [2], in [3], in assay [4], in assay [5] and in assay [6] was inactive. Moreover, the compound was called inactive in assay [7] and in assay [9]. The Potency result in [8], in assay [19], in assay [10], in assay [11], in assay [12] and in assay [13] was “inactive” throughout. For the same compound, the Potency result in assay [14] was “inactive”.

`N=c1nc(N2CCCCC2)cc(N)n1O`: the compound was classed as inactive in [1], in assay [2], in [3], in [4], in assay [5] and in [6]. Moreover, the call in assay [7] and in assay [9] was inactive. Moreover, the Potency result in assay [8], in [19], in assay [12], in [13] and in assay [14] was “inactive” throughout.

Consider `O=c1cc(-c2ccccc2)oc2ccccc12`, for which the call in assay [1], in assay [2], in assay [3], in assay [4], in [5] and in assay [6] was inactive. For the same compound, in [7], the outcome was inactive. For the same compound, the Potency is 27.5 µM (active) and 14.3 µM (active) in assay [19]; 21.7 µM (active) in [10]; 48.6 µM (active) and 43.1 µM (active) in [11]; 56.9 µM (active) in assay [12]. In addition, the Potency result in assay [13], in assay [17], in assay [14] and in assay [18] was “inactive” throughout.

With `O=C(CCCN1CCN(c2ccccn2)CC1)c1ccc(F)cc1`, the result in assay [1], in assay [2], in assay [3], in assay [20], in assay [4] and in assay [5] was inactive. In addition, the compound was called inactive in [6], in assay [7] and in assay [9]. Moreover, the Potency result in assay [13] and in assay [14] was “inactive” throughout.

In the case of `OCCOc1ccc(OCCO)cc1`, the compound was classed as inactive in assay [1], in [2], in assay [3], in [4], in [5] and in assay [6]. Also, the compound was called inactive in [7] and in assay [9]. The Potency result in assay [8], in assay [19], in assay [10], in assay [11], in assay [12] and in assay [13] was “inactive” throughout. The Potency result in assay [14] is “inactive”.

As for `CCOC(C)(C)C`, the compound was called inactive in [1], in assay [2], in assay [3], in [4], in assay [5] and in assay [6]. Also, the compound was classed as inactive in assay [7] and in [9]. For the same compound, the Potency result in [10], in assay [11], in [12], in [13] and in [14] was “inactive” each time.

For the compound `C=CCCCCCCCCC=O`, the compound was classed as inactive in [1], in assay [2], in [3], in assay [4], in assay [5] and in [6]. Besides, the outcome in assay [7] and in assay [9] was inactive. The Potency entry in assay [8], in assay [19], in assay [10], in assay [11], in [12] and in assay [13] was “inactive” in each case. For the same compound, in assay [14], the Potency result is “inactive”.
